Assay outcomes deposited in PubChem by several laboratories.
GRIN3A LBD mod = binders of NR3A ligand-binding domain, primary screen, biophysical, differential scanning fluorimetry, uHTS; NR3A LBD differential scanning fluorimetry, Tm shift; 0% = protein alone, 100% = glycine-bound protein; Tm shift relative to glycine control, % at 25 µM; 340,000 compounds, 2.5% hits; AID 1259313, 2017;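 active = melting temperature shift of at least 10% of the positive control shift, at one fixed dose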
NadD inh = inhibitors of S. aureus NadD, primary screen, biochemical, colorimetric, uHTS | AID 602399, 2012 | inhibition, % at 20 µM | 360,000 compounds, 0.78% hits | purified NadD enzyme, colorimetric absorbance read-out; in the data active = inhibition above about 26%
SKN-1 block = suppressors of acrylamide-induced Pgst-4::GFP reporter in worms, primary screen, SKN-1 inhibitor project, whole organism, uHTS, GFP/RFP fluorescence ratio, strain VP596; C. elegans VP596 Pgst-4::GFP/RFP ratio, 24 h; inhibition, % at 21.8 µM; 360,000 compounds, 0.49% hits;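 active = interference check ratio from 0.5 to 1.5 plus GFP to RFP signal ratio inhibition reaching or exceeding a fixed threshold, cut at about 30% in these data, passing the limit was not always enough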
SMARCA2 activ = SMARCA2 (BRM) function activators, primary screen, cell-based, luminescence, high throughput; MG213 cells, MMTV-luciferase reporter, dexamethasone, overnight; activation, % at 9.1 µM; 370,000 compounds, 1% hits; AID 652017, 2013; in the data active = activation above about 7.8%;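 note: 0% = vehicle wells and 100% = reference activator wells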
Vif imaging = HIV Vif self-association inhibitors, primary screen, imaging, HEK293T, single point; 340,000 compounds, 0.35% hits; inhibition, % at 7.49 µM; HEK293T cells, Vif self-association by quenched fluorescence, 24 h; in the data active = inhibition above about 50%, passing the limit was not always enough; inconclusive = no clear call, values can overlap the other calls; inactive = below about 31%
esBAF inh = Bmi1 luciferase reporter increase in mESCs, primary screen, esBAF inhibitor project, mouse ES cells, Bmi1 luciferase knock-in, single point | 24 h; 100% = twice the neutral-well signal | reporter increase, % at 12.5 µM | 350,000 compounds, 2% hits | AID 602393, 2012; in the data active = activation above about 40%; inconclusive = no clear call, values can overlap the other calls;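 note: 0% = median of the plate's neutral control wells and 100% = double that signal; a rise in the Bmi1 reporter signal indicates esBAF inhibition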
Starred values were filed as active, the others as inactive; u = inconclusive; x = no result given. A selection: hits, their analogues and other compounds. The true share with any hit is near 5.2%.

SMILES	GRIN3A LBD mod	NadD inh	SKN-1 block	SMARCA2 activ	Vif imaging	esBAF inh
O=C(O)c1cc(-c2ccc(-c3c(-c4ccc5c(c4)OCO5)noc3-c3ccsc3)cc2)nc2ccccc12	-5	18	0	3	-11	68*
COc1ccc(NC(=O)c2cc(-c3cccs3)on2)cc1OC	1	-2	-3	3	5	10
O=C(O)CSc1ccc(NC(=O)Nc2ccccc2F)cc1	10*	-5	8	2	25	-6
COc1ccc(OCC(O)CNC(=O)c2ccc(OC)cc2)cc1 (stereo not given)	31*	0	9	2	-12	x
Cc1ccc(NS(=O)(=O)c2sc3ccc(Cl)cc3c2C)cc1	16*	-8	-3	-4	-5	x
CC(C)(C)c1ccc(-c2nnc(SC3CCOC3=O)n2Cc2ccccc2)cc1 (stereo not given)	13*	11	8	-1	-1	x
CCC(=O)Nc1ccc(-c2cc(-c3ccccc3)nc(-c3ccc(NC(=O)CC)cc3)n2)cc1	16*	-4	0	1	4	x
COc1cccc(NC(=O)c2ccccc2-c2nc(-c3ccc(Cl)cc3)no2)c1	16*	-4	-19	4	-5	35
C=CCn1cc(-c2cccc(Cl)c2)cc(C#N)c1=O	-5	-1	40*	0	2	4
C[C@H]1CN([C@@H](C)CO)C(=O)c2cccc(NC(=O)c3ccc(-c4nccs4)cc3)c2O[C@H]1CN(C)C	x	x	x	x	x	0
CC1(C)N([O-])C(c2ccccc2)=C[N+](=O)C1(C)C	681*	-2	-1	-3	-2	2
C/C(=N/NC(=O)c1ccncc1)c1c[nH]c2ccccc12	4	-1	6	0	21	1
C[C@@H]1CN([C@H](C)CO)C(=O)c2cc(C3=CCCCC3)cnc2O[C@@H]1CN(C)C(=O)c1cccc(F)c1	x	x	x	x	x	5
O=[N+]([O-])c1cccc(C=NNc2ccccc2)c1	34*	-2	9	-2	15	u
O=C(/C=C/c1ccco1)NC(=S)Nc1ccccc1	-3	-2	15	3	-4	31
CC(=O)Oc1ccc(-c2csc(Nc3cccc(C)n3)n2)cc1	3	-1	3	5	-2	65*
O=C(NCC(=O)N(Cc1cccs1)C(C(=O)NC1CCCC1)c1cccnc1)c1ccco1 (stereo not given)	-1	2	33	-4	23	1
COc1cccc(/C=C2\CCc3ccccc3C2=O)c1	22*	-14	3	3	-2	42
COC(=O)C(=O)Nc1nnc(COc2ccccc2)s1	2	-1	-5	-2	-6	3
Cc1csc(SCc2nnc(-c3ccccc3Br)o2)n1	x	2	8	5	-6	44
CCN1C(=O)/C(=C/C=C2/SCCN2C)SC1=S	3	7	27*	4	8	-2
COc1ccc(-c2ccc3c(c2)[C@@H]2[C@@H](CCN2C(=O)c2cnccn2)[C@H](CO)N3)cc1	x	x	x	x	x	-2
Cc1c(Cl)ccc2sc(NC(=O)c3ccco3)nc12	-2	-8	1	1	6	64*
COc1ccc(CN2C[C@@H](C)[C@@H](OC)CN(C)C(=O)c3cc(NC(C)=O)ccc3OC[C@@H]2C)cc1	x	x	x	x	x	3
COc1ccccc1OCCSc1nc2ccccc2c(=O)[nH]1	x	0	17	1	-6	64*
SMILES	GRIN3A LBD mod	NadD inh	SKN-1 block	SMARCA2 activ	Vif imaging	esBAF inh
C[C@@H]1CN([C@@H](C)CO)C(=O)c2cc(NC(=O)Nc3cccc4ccccc34)ccc2O[C@@H](C)CCCCO[C@@H]1CN(C)C(=O)Nc1ccccc1	x	x	x	x	x	2
CC(=O)Nc1ccc(NC(=O)CSc2nnc(NC(=O)c3cccc(F)c3)s2)cc1	31*	-7	4	2	x	x
Cc1cc(C)nc(SCC(=O)N/N=C/c2cc(C)n(-c3ccccc3C)c2C)n1	11*	3	-13	5	-14	x
CC(C)Cc1cc(C(=O)Nc2cccc(O)c2)no1	-1	-4	-3	4	-2	-27
CCC(=O)N1[C@@H]2c3ccc(-c4ccncc4)c(=O)n3C[C@@H]2[C@@H](CO)[C@@H]1C(=O)Nc1ccccc1	x	x	x	x	x	-3
CCOc1ccc(-n2c(SCC(=O)N3CCc4ccccc43)nnc2-c2c[nH]c3ccccc23)cc1	1	8	-6	-1	13	-1
COC(=O)c1ccc(CN(c2ccc(C(=O)O)c(O)c2)S(=O)(=O)c2ccc(Cl)c([N+](=O)[O-])c2)cc1	22*	-2	-12	-2	11	4
C[C@H](CO)N1C[C@H](C)[C@H](CN(C)S(=O)(=O)c2ccc(F)cc2)Oc2ncc(-c3cccc(C(F)(F)F)c3)cc2C1=O	x	x	x	x	x	-2
COc1ccc2c(c1OC)C(=O)N1c3cccc(Cl)c3C(=O)OC21 (stereo not given)	-1	-2	6	-1	5	1
O=C(C[C@@H]1C[C@H]2c3cc(NC(=O)Nc4ccccc4)ccc3O[C@H]2[C@@H](CO)O1)NCC(F)(F)F	x	x	x	x	x	3
COc1cccc(C(c2sc3ncnn3c2O)N2CC(C)OC(C)C2)c1 (stereo not given)	3	0	35*	3	3	-1
O=CN(/C=C1\Sc2ccccc2C1=O)Cc1ccccc1	22*	6	-20	0	16	51*
CC(C)NC(=O)C1(C)CSCC(=O)N1CCCN1CCOCC1 (stereo not given)	x	x	35*	-3	x	x
Cc1ccc(NC(=S)c2nc3ccccc3s2)cc1	4	-4	35*	-1	-2	-19
O=[N+]([O-])c1cc(Cl)cc(/C=N/Nc2nc3ccccc3s2)c1O	20*	7	14	0	-7	16
CC(=O)N=c1c(C#N)cc2c(=O)n3ccccc3nc2n1Cc1ccccc1	-8	5	8	8.3*	-8	-5
O=C(Nc1ccc(N2CCOCC2)c(S(=O)(=O)Nc2ccccc2Cl)c1)c1ccccc1	1	23	20	-6	1	3
O=C(NCC[C@@H]1CC[C@@H](NC(=O)C2CCOCC2)[C@@H](CO)O1)Nc1ccc(Cl)cc1	x	x	x	x	x	3
COc1ccccc1NC(=O)/C=C\c1ccco1	1	3	16	3	-1	54*
C[C@H]1CN([C@@H](C)CO)C(=O)c2cccc(NC(=O)NC3CCCCC3)c2O[C@@H]1CN(C)Cc1ccncc1	x	x	x	x	x	0
CCc1sc(N(C(=O)Cc2ccccc2)c2ccccc2F)nc1-c1ccc(C)cc1	-2	2	4	-2	0	x
CCOc1cccc(NC(=O)c2cccc(F)c2)c1	10*	2	9	0	0	22
COc1ccc(/C=C2\CCc3ccccc3C2=O)cc1OC	0	-8	8	2	-4	40
CC(C)NC(=O)N(C)C[C@@H]1OCCCC[C@@H](C)Oc2ccc(NC(=O)NC3CCCCC3)cc2C(=O)N([C@H](C)CO)C[C@@H]1C	x	x	x	x	x	-4
